Screening data from PubChem.
Luc counter: counter-screen: inhibitors of Kinase-Glo firefly luciferase; Q27757; Kinase-Glo luciferase, ATP luminescence, 8 min; Potency, µM (highest dose often 38.3 µM), inactives show top-dose activity change, negative = inhibition, most hits filed as inhibitors; 0.28% of 200,000 active; AID 1379; further: on the % scale 0 is the no-effect control and ±100 the full control effect; nearly all actives have a fitted effect of over 60% in size
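Substrate mix (final 50 mM imidazole pH 7.2, 50 mM KCl, 7 mM MgCl2, 10 uM ATP, 0.01% Tween 20, 0.05% BSA) plus pin-tool compound, then Kinase-Glo detection mix; 8 min ambient, luminescence read.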
SMN2 splice up: enhancers of SMN2 splice variant expression. 2.8% of 210,000 active. AID 1458. HEK293 SMN2-luciferase splicing reporter, luminescence, 30-36 h. Potency, µM (highest dose often 46.1 µM), inactives show at the top dose activity change, positive = activation, most hits filed as activators; further: % of control where 0% means no effect; nearly all actives have a fitted effect of over 55% in size
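qHTS luciferase splicing reporter: luminescence rises when SMN2 exon 7 is included in transfected HEK293 cells. Compound exposure lasted 30-36 h at 37C, with 4.5 mM final sodium butyrate as control, followed by a ONE-Glo read.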
ELG1 genotox: induces genotoxicity in HEK293T cells with luciferase-tagged ELG1; HEK293T ELG1-luciferase reporter, luminescence, 16 h; Potency, µM (highest dose often 46 µM), without a hit: at the top dose activity change, positive = activation, actives largely listed as activators; 1.3% of 330,000 active; further: % of control where 0% means no effect; nearly all actives have a fitted effect of over 60% in size
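Step 1: seed 2,000 HEK293T ELG1-luciferase cells per well. Step 2: add compound or DMSO, incubate 16 hr at 37 °C. Step 3: ONE-Glo, 30 min at room temperature, read luminescence.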
FLuc modulator: counter-screen for miR-21 project: firefly luciferase inhibitors or activators. Potency, µM (highest dose often 57.5 µM), for the others: top-dose activity change, negative = inhibition, actives largely listed as inhibitors. AID 588342. 6.9% of 360,000 active. purified FLuc, Km substrates, luminescence inhibition;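 further: plate controls were vehicle for no effect and reference inhibitor for full effect; nearly all actives have a fitted effect of over 55% in size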
Target sequence (P08659 whole entry, looked up): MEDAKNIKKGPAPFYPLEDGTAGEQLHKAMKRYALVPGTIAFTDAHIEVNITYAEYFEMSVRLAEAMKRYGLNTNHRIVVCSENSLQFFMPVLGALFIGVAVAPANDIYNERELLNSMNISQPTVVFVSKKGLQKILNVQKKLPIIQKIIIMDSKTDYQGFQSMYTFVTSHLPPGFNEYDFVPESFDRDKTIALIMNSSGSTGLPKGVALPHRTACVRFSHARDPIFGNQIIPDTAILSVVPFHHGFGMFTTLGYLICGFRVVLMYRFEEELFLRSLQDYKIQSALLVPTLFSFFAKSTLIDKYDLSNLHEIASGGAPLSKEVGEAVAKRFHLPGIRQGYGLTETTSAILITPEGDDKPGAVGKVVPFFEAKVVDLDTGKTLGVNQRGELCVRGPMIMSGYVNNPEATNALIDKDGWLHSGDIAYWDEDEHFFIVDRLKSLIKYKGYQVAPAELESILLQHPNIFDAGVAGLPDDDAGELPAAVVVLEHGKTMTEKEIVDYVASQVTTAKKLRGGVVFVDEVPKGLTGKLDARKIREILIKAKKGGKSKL
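Purified P. pyralis luciferase (10nM final) with 10uM D-luciferin and 10uM ATP (Km levels) in 50mM Tris acetate pH 7.5, 10mM Mg acetate, 0.01% Tween-20, 0.05% BSA; qHTS 6-point titration, ~60 µM downward; luminescence read.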
NPC1 prom act: activates the NPC1 promoter | 2.4% of 320,000 active | Huh7 NPC1 promoter luciferase reporter, 24 h | AID 485313 | Potency, µM (doses to about 9.22 µM), for inactives: at the highest dose activation, actives largely listed as activators; further: % of control where 0% means no effect; nearly all actives have a fitted effect of over 60% in size
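Huh7 cells stably carrying NPC1 promoter–luciferase, plated in Opti-MEM with 10% FBS for 2 h, were exposed to compound in DMSO for 24 h at 37 °C; luciferase reagent was added for 10 min and luminescence read.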
Rab9 prom act: activates the Rab9 promoter. Huh7 Rab9 promoter-luciferase reporter, luminescence, 24 h. 2.8% of 320,000 active. Potency, µM (doses to about 9.22 µM), for the others: top-dose activation, negative = inhibition, most hits filed as activators; further: % of control where 0% means no effect; nearly all actives have a fitted effect of over 60% in size
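Cells were plated at 1500 per well in reduced-serum medium with 10% FBS and left 2 h. Compound in DMSO was then added for 24 h at 37 °C. Reporter signal was read by luminescence after 10 min with luciferase detection reagent.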
Numbers without * were called inactive; ? = inconclusive; . = no result given; [ ] = another dose, or the depositor's remark. The list is not random: actives were taken first. Their share in the collection is about 7.5%. The call rests on the fitted dose curve; in most records, active means well fitted curve in the direction sought with a large enough effect; inconclusive means small, poorly fitted or top-dose-only effect, or another doubt; inactive means no such curve, though single readings can be large; an effect the other way counts as inactive or inconclusive. Potency means the concentration at half of the fitted maximal effect.

SMILES	Luc counter	SMN2 splice up	ELG1 genotox	FLuc modulator	NPC1 prom act	Rab9 prom act
Cc1ccc(N=Cc2sccc2C)cc1C	-11%	29%	0%	1.9µM*	1%	2%
O=C(Nc1cccc(C(F)(F)F)c1)c1cc(S(=O)(=O)N2CCCC2)c[nH]1	.	.	.	17µM*	.	.
O=C(O)c1ccc(NC2=C(Cl)C(=O)c3ccccc3C2=O)cc1	.	.	-16%	?	-33%	-42%
Cc1ccc2oc3c(c(=O)c2c1)C1(C(=O)N(C)c2ccccc21)N(CCCO)C3=O (centres undefined)	.	5%	.	-1%	.	.
CCOc1ccc(NC(=O)CC2C(=O)N(c3ccc(C)cc3)C(=O)N2C2CCCCC2)cc1 (centres undefined)	.	17%	.	?	.	.
O=C(CSc1ccccc1)Nc1ccc2c(c1)OCO2	.	.	?	17µM*	?	?
O=C(Nc1ccc(F)cc1)c1ccc(CSc2ccccc2)o1	-1%	-4%	7%	15µM*	-1%	1%
O=C(Nc1ccc(Oc2ccsc2C(=O)O)cc1)c1ccccc1F	.	.	6%	17µM*	18%	-1%
Cc1c(C(=O)OCC(=O)N(C)Cc2ccc(Cl)cc2)oc2ccccc12	.	.	-2%	.	0%	8%
Cc1cccc2cc3c(nc12)-c1ccccc1C3=O	.	.	?	15µM*	1%	3%
CCn1c(SCC(=O)Nc2ccc(OCc3ccccc3)cc2)nnc1-c1ccco1	7%	-32%	-9%	15µM*	-4%	-4%
O=C(Nc1ccc2c(c1)OCO2)c1ccc(Cl)cc1Cl	.	.	6%	-2%	0%	-3%
CCn1nc(NS(=O)(=O)c2ccc(NC(C)=O)cc2)c2cc3ccccc3nc21	.	.	0%	-22%	1%	-4%
Cc1ccc2c(c1)c1ncnc(N3CCN(c4ccccc4)CC3)c1n2C	0%	5%	-2%	-15%	-1%	-9%
COC(=O)CC(=O)CSc1nc2cc(C(=O)NCC(C)C)ccc2c(=O)n1CCc1ccccc1	.	.	.	-3%	.	.
N=c1oc2ccc3ccccc3c2cc1-c1nc(-c2ccccc2)cs1	0%	-18%	0%	-15%	20%	8%
O=C(Oc1ccc(Cl)cc1)N1CCCCC1	-3%	17%	16µM*	24µM*	15%	23%
Cc1ccccc1CN1CCN(c2nc3ccccc3s2)CC1	.	.	21µM*	4.8µM*	1.6µM*	1.4µM*
O=S(=O)(c1ccc(Cl)c(NC(=S)N/N=C/c2c(F)cccc2F)c1)N1CCOCC1	.	.	2%	4%	-4%	-5%
Cc1ccc(S(=O)(=O)Nc2cc(=O)[nH]c(SCC(=O)Nc3cccc(C)c3)n2)cc1	.	.	-7%	19µM*	0%	-1%
COc1ccc(/C=N\NC(=O)/C(=C\Nc2nccc(C)n2)NC(=O)c2ccccc2)cc1	-20%	-7%	0%	15µM*	0%	0%
CCN(CC)C(=O)COc1ccc2c(-c3ccccc3)cc(=O)oc2c1	.	.	0%	-7%	-5%	-3%
O=C(COC(=O)c1ccc2c(c1)OCO2)Nc1ccccc1OC(F)F	.	.	0%	.	.	.
O=Cc1ccc(C(=O)OCC(=O)NCc2ccco2)cc1	.	.	-1%	.	.	.
Cc1ccc(C(=O)CCC(=O)OCC(=O)NNC(=O)c2ccccc2Cl)cc1	.	.	0%	?	0%	3%
SMILES	Luc counter	SMN2 splice up	ELG1 genotox	FLuc modulator	NPC1 prom act	Rab9 prom act
COc1ccc(OCC(=O)Nc2cc3c(cc2C(=O)O)OCCCO3)cc1	.	.	-1%	-6%	-3%	-4%
Nc1ncnc2c1ncn2[C@@H]1O[C@H](COP(=O)(O)OP(=O)(O)OP(=O)(O)OP(=O)(O)OC[C@@H]2O[C@H](n3cnc4c(N)ncnc43)[C@@H](O)[C@@H]2O)[C@H](O)[C@H]1O	4.5µM*	2%	.	.	.	.
O=C(c1ccco1)N1CCN(c2ccc(F)cc2)CC1	-4%	23%	8%	-3%	1%	26%
CCc1ccc(-c2cc(C(=O)N3N=C(C(F)F)CC3(O)C(F)F)c3ccccc3n2)cc1 (centres undefined)	-4%	9%	0%	5.4µM*	21%	28%
C=CCn1c(C)cc(C(=O)CSc2nc(N)cc(N)n2)c1C	-2%	-1%	3%	21µM*	1%	21%
CCOC(=O)c1c(C)nc(C)c(C(=O)OCC)c1-c1ccccc1	10%	16µM*	19%	6µM*	4µM*	2.2µM*
COc1ccc(Cl)cc1C(=O)O/N=C(\N)c1ccccn1	.	.	?	?	4µM*	13%
O=C(Cn1c(/C=C/c2ccccc2)nc2ccccc21)Nc1ccc(F)cc1	-8%	?	?	4.8µM*	21%	?
Nc1cc(S(=O)(=O)O)cc2ccc(S(=O)(=O)O)cc12	-1%[7.66 µM]	1%[9.22 µM]	.	.	.	.
O=C(N=Nc1ccc(NOC(=O)c2ccccc2Br)cc1)c1ccccc1O	-21%	-29%	3%	8.5µM*	?	?
COc1cc(/C=C/c2ccc3cccc(O)c3n2)c(Br)cc1O	.	.	?	?	-1%	3%
CC(C)=NNc1nc(-c2ccccc2)c(C)s1	-2%	-10%	-3%	?	1%	-1%
CC(C)(C)C(=O)Nc1ccc(C(=O)Nc2cccc(Oc3ccc(C(=O)O)c(C(=O)O)c3)c2)cc1	.	.	-4%	1.5µM*	4%	0%
Cc1ccnc(NC(=O)c2cccc(S(=O)(=O)N3CCN(c4ccccc4)CC3)c2)c1	.	.	?	1.9µM*	20%	?
O=C(CSc1nnc(SCc2ccccc2)s1)N/N=C/c1ccc(C(=O)O)cc1	.	.	-4%	2.4µM*	-4%	-1%
O=C(NCCN1C(=O)C2C3C=CC(C3)C2C1=O)Nc1cccnc1 (centres undefined)	0%	-24%	4%	-3%	1%	-4%
O=C(Nc1cccc(Cl)c1)Nc1nc(-c2ccccc2)cs1	2%	-36%	-1%	-4%	7%	-2%
O=C(Nc1ccc2c(c1)OCO2)C(=O)c1c[nH]c2ccccc12	.	.	1.8µM*	0.67µM*	0.4µM*	0.71µM*
CCC(=O)N[C@@H]1CCc2cccc(OC)c2C1	1%	.	.	.	.	.
